Experimental data from PubChem BioAssay (NCATS).
Inconclusive results are not listed. Where a call stands in place of a potency, no number is given. Values without a mark were called inactive. Active and inactive are the calls of the source. Unless noted, the call rests on the fitted dose curve; in most records, active means well fitted curve in the direction sought with a large enough effect; inconclusive means small, poorly fitted or top-dose-only effect, or another doubt; inactive means no such curve, though single readings can be large; an effect the other way counts as inactive or inconclusive.

Experiments:
[1] = qHTS for Inhibitors of the Functional Ribonucleoprotein Complex (vRNP) of Lassa (LASV) Arenavirus: LASV Primary Screen - GLuc reporter signal (AID 1347082; calls by dose curve; tested in HEK293 reporter line; further: nearly all actives have a fitted effect of over 60% in size; further: potency means the concentration at half of the fitted maximal effect)
[2] = target: Luciferin 4-monooxygenase (Photinus pyralis) (UniProt P08659); test: Biochemical firefly luciferase enzyme assay for NPC (AID 624030);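 further: purified P. pyralis luciferase at 10 nM with luciferin and ATP substrate; nearly all actives have a fitted effect of over 70% in size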
Sequence of Luciferin 4-monooxygenase (Photinus pyralis) (P08659 whole entry, looked up): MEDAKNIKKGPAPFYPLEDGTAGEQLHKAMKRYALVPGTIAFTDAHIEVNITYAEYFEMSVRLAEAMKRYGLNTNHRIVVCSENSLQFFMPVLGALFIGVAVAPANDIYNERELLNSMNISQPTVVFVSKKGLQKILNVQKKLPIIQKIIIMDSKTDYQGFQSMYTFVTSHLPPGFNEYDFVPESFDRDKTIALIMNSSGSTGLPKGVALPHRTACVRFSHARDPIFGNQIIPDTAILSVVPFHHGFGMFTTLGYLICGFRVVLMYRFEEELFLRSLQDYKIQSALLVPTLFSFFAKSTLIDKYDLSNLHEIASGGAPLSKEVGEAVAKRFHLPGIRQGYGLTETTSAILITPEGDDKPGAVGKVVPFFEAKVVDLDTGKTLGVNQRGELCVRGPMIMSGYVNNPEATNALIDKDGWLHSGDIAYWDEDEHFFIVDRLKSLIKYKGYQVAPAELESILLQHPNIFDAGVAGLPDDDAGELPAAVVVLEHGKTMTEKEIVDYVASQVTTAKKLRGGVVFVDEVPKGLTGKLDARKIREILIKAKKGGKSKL
Outline: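 Purified P. pyralis luciferase at 10 nM in 50 mM Tris Acetate (final), luminescence read within 5 minutes of enzyme addition to compounds. Activity normalised to PTC124 versus DMSO; concentration-response curves classed by r2, magnitude and activity.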

[3] = qHTS Assay for Identifying Gametocytocidal Compounds (AID 743244);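 further: actives lower the fluorescent signal which means gametocytes are killed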; settings: P. falciparum 3D7 stage III-V gametocytes, alamarBlue, 72 h; max response: stronger effect = lower value
Outline: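 Using 20,000 stage III–V 3D7 gametocytes per well, compounds were incubated 72 h under 37 °C/5% CO2. Viability was then assessed by 24 h alamarBlue reduction, measured fluorometrically at 525/598 nm.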

[4] = P-glycoprotein substrates identified in KB-8-5-11 adenocarcinoma cell line, qHTS therapeutic library screen (AID 1346987); further: nearly all actives have a fitted effect of over 65% in size; further: potency means the concentration at half of the fitted maximal effect
Outline: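 Compounds are pinned in dose-response onto KB-8-5-11 cells (500 cells/well, colchicine-free medium) and left 72 h at 37 degree C. CellTiter-Glo luminescence then yields AC50 values.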

[5] = Drug repurposing screens with cells derived from glioblastoma tumor samples (AID 1345199); settings: GBM patient neurospheres viability, ATP luminescence, 48 h; Potency: tumour line A; series mostly up to 45.9 µM; further: nearly all actives have a fitted effect of over 40% in size; further: potency means the concentration at half of the fitted maximal effect
Outline: (§1)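 Primary testing used CD133+ neurospheres from four GBM patients, seven concentrations, 48 h exposure and ATP-based viability; confirmation added three slower-growing patient lines.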

[6] = test system: astro; test: as above; settings: viability, ATP luminescence, 48 h; series mostly up to 45.9 µM
Outline: as §1

[7] = qHTS for Inhibitors of the Functional Ribonucleoprotein Complex (vRNP) of Lassa (LASV) Arenavirus: Viability assay - alamar blue signal for LASV Primary Screen (AID 1347083; calls by dose curve; tested in HEK293 reporter line; further: nearly all actives have a fitted effect of over 80% in size)
[8] = qHTS for Inhibitors of the Functional Ribonucleoprotein Complex (vRNP) of Lymphocytic Choriomeningitis Arenaviruses (LCMV): Viability assay - alamar blue signal for LCMV Primary Screen (AID 1347085; calls by dose curve; tested in HEK293 reporter line; further: nearly all actives have a fitted effect of over 80% in size)
[9] = target: Nucleoprotein (Lymphocytic choriomeningitis virus (strain Armstrong)) (UniProt P09992); test: qHTS for Inhibitors of the Functional Ribonucleoprotein Complex (vRNP) of Lymphocytic Choriomeningitis Arenaviruses (LCMV): LCMV Primary Screen - GLuc reporter signal (AID 1347086; calls by dose curve; further: nearly all actives have a fitted effect of over 70% in size)
Sequence of Nucleoprotein (Lymphocytic choriomeningitis virus (strain Armstrong)) (P09992 whole entry, looked up): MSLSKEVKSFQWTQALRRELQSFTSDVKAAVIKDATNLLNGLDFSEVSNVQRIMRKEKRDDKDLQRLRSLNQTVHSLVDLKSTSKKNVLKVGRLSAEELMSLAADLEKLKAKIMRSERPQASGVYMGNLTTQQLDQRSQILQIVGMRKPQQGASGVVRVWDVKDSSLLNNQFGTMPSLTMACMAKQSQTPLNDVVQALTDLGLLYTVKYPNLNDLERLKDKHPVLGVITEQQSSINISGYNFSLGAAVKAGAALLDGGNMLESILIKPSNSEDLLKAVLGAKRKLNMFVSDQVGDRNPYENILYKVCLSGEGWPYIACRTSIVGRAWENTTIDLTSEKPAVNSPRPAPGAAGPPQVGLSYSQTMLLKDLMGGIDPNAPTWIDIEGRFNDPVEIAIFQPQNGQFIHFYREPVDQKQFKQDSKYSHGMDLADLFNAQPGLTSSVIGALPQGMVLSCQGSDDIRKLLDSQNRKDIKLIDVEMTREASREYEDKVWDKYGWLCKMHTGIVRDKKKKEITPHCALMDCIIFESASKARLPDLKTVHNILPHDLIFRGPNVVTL

[10] = P-glycoprotein substrates identified in KB-3-1 adenocarcinoma cell line, qHTS therapeutic library screen (AID 1346986);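 further: potency means the concentration at half of the fitted maximal effect; potency is for cytotoxicity meaning loss of cell viability; nearly all actives have a fitted effect of over 60% in size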
Outline: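 In 1536-well format, 500 cells/well received pinned compound titrations and were incubated 72 h, 5% CO2. Viability was read by CellTiter-Glo; cytotoxic if AC50 < 10 uM and efficacy >50%.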

[11] = Primary qHTS for inhibitors of nuclear receptor binding SET domain protein 2 (NSD2) in an isogenic RCH-ACV NSD2 p.E1099K mutant (9B) (AID 1645876); further: potency means the concentration at half of the fitted maximal effect; nearly all actives have a fitted effect of over 70% in size
[12] = Primary qHTS for inhibitors of nuclear receptor binding SET domain protein 2 (NSD2) in an RCH-ACV wild type WT cells (2C) (AID 1645877); further: potency means the concentration at half of the fitted maximal effect; nearly all actives have a fitted effect of over 70% in size
[13] = target: Glutathione peroxidase 1 (Homo sapiens) (UniProt P07203); test: Primary qHTS Assay for Inhibitors of Recombinant Selenoprotein Glutathione Peroxidase 1 (GPX1) (AID 1845191); further: nearly all actives have a fitted effect of over 65% in size
Sequence of Glutathione peroxidase 1 (Homo sapiens) (P07203 whole entry, looked up): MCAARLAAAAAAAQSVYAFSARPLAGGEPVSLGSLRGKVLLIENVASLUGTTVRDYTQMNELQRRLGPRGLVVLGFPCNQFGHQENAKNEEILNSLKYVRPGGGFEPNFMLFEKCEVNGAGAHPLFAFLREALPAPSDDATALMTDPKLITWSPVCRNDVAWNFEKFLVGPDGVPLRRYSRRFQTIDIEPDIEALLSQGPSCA
Outline: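 GR-coupled readout: NADPH consumption tracked by fluorescence, ex 340/em 450 nm, at t=0 and after 15 min at RT. Final mix 10 nM GPX1, 1 mM GSH, 0.5 mM CHP, 0.5 mM NADPH, 100 nM GR, 0.01% BSA, following 30 min enzyme–compound preincubation.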

[14] = Confirmatory qHTS for VERO E6 Cytotoxicity Assay: Counterscreen for SARS-CoV-2 CPE Assay (AID 1508605; calls by dose curve; further: nearly all actives have a fitted effect of over 60% in size)
[15] = Confirmatory qHTS for activators (rescue) of SARS-CoV-2 Cytopathic Effect (CPE) (AID 1508606; calls by dose curve)

CC(C)c1oc(=O)cc2c1[C@@H](O)[C@H]1OC(=O)[C@@]3(C)CC[C@@H](O)[C@@]2(C)C13 (some centres not stated)
Potency [1]: 5.62 µM (active)

CO[C@H]1[C@@H](O)[C@@H](C)O[C@H](O[C@H]2[C@H](Oc3cccc4c(O)c5c(=O)oc6ccc(C)c7c(=O)oc(c34)c5c67)O[C@H](C)[C@H](O)[C@@H]2O)[C@@H]1O
Potency [1]: inactive

C/C=C1\NC(=O)[C@H](CC(N)=O)N(C)C(=O)C([C@@H](C)O)NC(=O)C(CCCc2ccc(OC)cc2)NC(=O)[C@H](C(C)C)NC(=O)/C(=C\C)NC(=O)[C@H](O)[C@@H](C[C@@H](O)CCCCCCC)NC(=O)[C@H](C)NC(=O)CN(C)C(=O)[C@H](CCC(N)=O)NC1=O (some centres not stated)
Potency [1]: inactive

CC(C)(O)CC[C@@H](O)[C@](C)(O)[C@H]1CC[C@@]2(O)C3=CC(=O)[C@@H]4C[C@@H](O)[C@@H](O)C[C@]4(C)[C@@H]3CC[C@]12C
Potency [1]: inactive

CNC(C)Cc1ccccc1 (configuration not stated)
Potency [2]: inactive
max response [3]: 7.96%
Potency [4]: inactive
Potency [5]: inactive
Potency [6]: inactive

C=CC(C)(C)c1[nH]cnc1/C=C1\NC(=O)C(C(C)C)NC1=O (configuration not stated)
Potency [1]: inactive

c1ccc2c(c1)Sc1ccccc1N2C[C@@H]1CN2CCC1CC2
max response [3]: -2.33%
Potency [5]: inactive
Potency [6]: inactive

CCCCCc1cc(O)c2c(c1)OC(C)(C)c1ccc(C)cc1-2
Potency [2]: inactive
Potency [1]: inactive
Potency [7]: inactive
Potency [8]: inactive
Potency [9]: inactive
Potency [6]: 22.4 µM (active)

COC[C@@H]1OC(=O)/C(=C\N(C)CCCN(C)C)C2=C(O)C(=O)C3=C([C@@H](OC(C)=O)C[C@@]4(C)[C@@H]3CC[C@@H]4O)[C@@]21C
Potency [10]: 13 µM (active)
Potency [11]: 2.59 µM (active)
Potency [12]: 2.59 µM (active)
Potency [13]: inactive

COCC1OC(=O)c2coc3c2C1(C)C1=C(C3=O)C2CCC(=O)C2(C)CC1OC(C)=O (configuration not stated)
Potency [10]: 20.6 µM (active)
Potency [4]: 6.51 µM (active)
Potency [11]: 3.66 µM (active)
Potency [12]: 1.3 µM (active)

COc1cc2c(cc1OC)-c1c(OC)c(OC)c(OC)c3ccnc(c13)C2=O
Potency [1]: inactive

CC(=O)O[C@@H]1CC2C(C)(C)C(=O)C=C[C@]2(C)C2CC[C@]3(C)C(=CC(=O)O[C@H]3c3ccoc3)[C@@]21C (some centres not stated)
Potency [4]: 14.6 µM (active)
Potency [14]: inactive
Potency [15]: 11.2 µM (active)
Potency [13]: inactive
